From PubChem BioAssay AID652104 (National Center for Advancing Translational Sciences (NCATS), 2013)
About 7,200 (1.8%) of roughly 410,000 compounds were called active. Another 7% or so got no clear call; they are omitted. The call rests on the fitted dose curve; in most records, active means well fitted activation curve with a large enough effect; inconclusive means small, poorly fitted or top-dose-only effect, or another doubt; inactive means no such curve, though single readings can be large or run the other way. The full list was thinned out, with actives kept by preference.

Assay: qHTS of TDP-43 Inhibitors; further: nearly all actives have a fitted effect of over 50% in size; on growth rescue (activation): % of control where 0% means no effect
Settings: TDP-43 expressing yeast growth rescue, BacTiter-Glo, 24 h; series mostly up to 46.1 µM; growth rescue (activation): at the top concentration
Procedure, shortened: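 Cell-based yeast growth screen: TDP-43 expression induced in galactose, inoculum OD600=0.02 after raffinose pregrowth to mid-log. Read-out BacTiter-Glo luminescence at 24 hr, 30 deg C; inhibition of toxicity seen as signal increase.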
Potency means the concentration at half of the fitted maximal effect.

Growth rescue (activation), inactive:
O=C(Nc1ccc2oc(-c3ccc(O)c(Br)c3)nc2c1)c1cc2ccccc2o1 -9.23%
CC(=O)Oc1ccc(-c2cccc(C(=O)N3CCCCC3)c2)cc1 -16% [at 1.82 µM]
Cc1ccc2nc(NC(=O)c3nc(SCc4ccccc4F)ncc3Cl)sc2c1 11.2%
O=C1OC(OC(=O)c2ccccc2Br)C(N2CCOCC2)=C1Cl (centres undefined) -2.62%
CC(O)c1nc2ccccc2n1Cc1ccc([N+](=O)[O-])cc1 (centres undefined) 5.24%
C/C(Cc1ccccc1)=N\NC(=O)CNC(=O)c1ccc2c(c1)OCCO2 5.25%
Cc1ccc(Cl)cc1N1CCN(C(=O)CN2C(=O)COc3ccc(S(=O)(=O)N4CCOCC4)cc32)CC1 16.2%
COc1cc(NC(=O)CSc2nc3nc(C)c(Cc4ccc(C)cc4)c(C)n3n2)cc(OC)c1OC 28.1%
CCc1ccc(CN(Cc2ccco2)C(=O)COc2ccc(Cl)c(C)c2)cc1 6.26%
C=Cc1ccc(Cn2c(C(=O)O)c(CNC3CCCC3)c3ccc(C)cc32)cc1 19.4%
COc1ccccc1CNC(=O)Cn1nc(C)c2nn(-c3ccc(Cl)cc3)c(C)c2c1=O 6.06%
O=C(CC(NCc1cccnc1)C(=O)O)Nc1ccc(O)cc1 (centres undefined) 0.784%
Cc1ccc(F)cc1NC(=O)CCSc1nc(-c2ccco2)cc(C(F)(F)F)n1 0%
O=S1(=O)CCOC[C@H](Cc2ccccc2)N1Cc1ccccc1Br 11.1%
CCN(CC)C(=O)Oc1ccc(Br)cc1C(=O)Nc1ccc(F)c(Cl)c1 17.1%
COc1ccc(Cc2nnc(SCC(=O)c3cccc([N+](=O)[O-])c3)n2C)cc1 -18.2%
Cc1c(Cl)cccc1NC(=O)Cn1cc(C(=O)c2cccs2)c2ccccc21 22.8%
O=C(NC1CC(=O)N(c2ccc(F)cc2)C1)c1ccc(S(=O)(=O)N2CCCC2)cc1 (centres undefined) 24.6%
O=C(NCc1ccc(Cl)cc1)c1cc2c(nc3sccn32)s1 -3.87%
COc1ccc(CCNc2nc(-c3ccc(F)cc3)cc(C(F)(F)F)n2)cc1OC -15.4%
O=C(O)C1CC(=O)N(Cc2cccnc2)C1 (centres undefined) -14.9%
COc1ccc(NC(=O)C2Cc3c(-c4cccc(NC(C)=O)c4)ccnc3O2)cc1OC (centres undefined) 10.1%
CCCSc1ncc(Cl)c(C(=O)Nc2sc3c(c2C(=O)NCCOC)CCCC3)n1 24.9%
Cc1ccc(-c2nc(COC(=O)c3c(C)noc3C)cs2)cc1 1.65%
CCN(CC)S(=O)(=O)c1nnc(NC(=O)COc2ccccc2Cl)s1 22.7%
Cc1ccc(Cl)cc1N1CCN(S(=O)(=O)c2cc3[nH]c(=O)c(=O)[nH]c3cc2C)CC1 4.73%
Cc1cc(C)cc(OC(C)C(=O)Nc2nc3c(s2)CCCC3)c1 (centres undefined) 9.5%
O=C(NNc1nc(N2CCCC2)nc(N2CCCC2)n1)c1ccccc1 5.54%
CCN(Cc1ccccc1)S(=O)(=O)c1ccc2c(c1)CCCN2C(C)=O 0%
CNC(=O)c1nnc(Cc2ccc(Cl)cc2)o1 25.3%
CCOC(=O)/C(=C\c1ccc([N+](=O)[O-])cc1)C(=O)c1cc(C(C)=O)c(Nc2ccccc2)s1 3.18%
CCN(CCCNC(=O)c1cc2c(=O)n(CC)c3ccccc3c2s1)Cc1ccccc1 2.18%
CCOc1cccc(CC(=O)N2CCc3c([nH]c4ccccc34)C2c2ccc(OC)cc2)c1OCC (centres undefined) -0.232%
CCc1ccc(C(=O)NNC(=O)C2CCN(c3ncnc4sc(C)c(C)c34)CC2)cc1 -1.89%
CCC(=O)N1N=C(c2ccc(OC)cc2)CC1c1cn(-c2ccccc2)nc1-c1cccs1 (centres undefined) -13%
CCOc1ccc(N(CC)C(=O)c2cc3c(=O)oc4ccccc4c3s2)cc1 6.24%
Cc1ccc2nc(N3CCN(c4cccc(Cl)c4)CC3)c3nnnn3c2c1 1.49%
CCC(=O)N1CCc2cc(S(=O)(=O)NC(Cc3ccccc3)C(=O)NCc3ccc(C)cc3)ccc21 (centres undefined) 6.31%
CCOc1ccc(NC(=O)C(CC(C)C)N2Cc3ccccc3C2=O)cc1 (centres undefined) 5.28%
Cc1cc(OC(=O)c2ccccc2)c([N+](=O)[O-])c(=O)[nH]1 -3.46%
CSc1ccccc1-c1nnc(NC(=O)c2ccc3c(c2)OCCO3)o1 21.5%
O=C(Nc1ccccc1N1CCCC1)c1ccc(F)c(S(=O)(=O)N2CCOCC2)c1 8.64%
Cc1cccc(C(CC(=O)NCC2(c3ccccc3)CCCC2)c2ccccc2)c1O (centres undefined) 1.56%
Cc1nc(-c2ccc(F)cc2)c(CC(=O)N2CCN(S(=O)(=O)c3ccc(F)cc3)CC2)s1 23.4%
CCOC(=O)C1=C(c2ccccc2)Nc2ncnn2C1c1ccc(Cl)cc1 (centres undefined) -5.42%
CCN1CCN(c2ncnc3c2cnn3-c2ccc(C)c(C)c2)CC1 -11.6%
CC(=O)c1ccc(NC(=O)CSc2nnc(NC(=O)Nc3ccccc3)s2)cc1 0%
COc1cc(OC)c(NC(=O)c2cc(S(=O)(=O)N3CCCC3)cn2C)cc1Cl 19%
O=C(COC(=O)Cc1ccc([N+](=O)[O-])cc1)NC1CCCCCC1 6.3%
COc1ccccc1CN(C)C(=O)c1cc2ccccc2o1 20.2%
COc1ccc(NS(=O)(=O)c2cc3c4c(c2)CC(=O)N4CCC3)cc1Cl 5.28%
COc1ccccc1-c1cc2nc(C)c(CCC(=O)O)c(C)n2n1 12.8%
Cc1cccc(N2CCN(C(=O)c3ccc4c(c3)CCN4S(=O)(=O)c3ccccc3)CC2)c1C 18.4%
CSc1cccc(NC(=S)N(C(C)C)C(C)c2ccccn2)c1 (centres undefined) -6.51% [at 9.22 µM]
CC(=O)Nc1ccc(NC(=O)CCCc2nc(-c3ccc(C(C)(C)C)cc3)no2)cc1 19.7%
CCCN1CCN(CCCNC(=O)c2cnn(-c3ccc(C)cc3)c2-n2cccc2)CC1 -13%
COc1ccc(CNC(=O)CCc2c(C)nn(-c3ccc(N4CCCC4)nn3)c2C)cc1 3.38%
O=C(CCSc1ccccc1)N1CCN(c2ccccc2F)CC1 -9.85% [at 9.22 µM]
COc1ccc2c(c1)c(N1CCCC1=O)c(C(=O)Nc1ccccc1C(F)(F)F)n2C -6.33%
O=C(CN1C(=O)CCn2nc(-c3ccccc3)cc21)NCc1ccccc1 18.2% [at 9.22 µM]
Cc1ccc(NC(=O)CN2C(=O)C(c3ccc(F)cc3)=NC23CCCCCC3)c(C)c1 7.76%
O=C(Nc1cccc(F)c1)[C@@H]1CCCN1 4.62%
CCOC(=O)c1sc(NC(=O)/C=C/c2ccc(C(C)C)cc2)c(C(=O)OCC)c1C -1.08%
CCOC1CCCCC1NS(=O)(=O)c1ccc(Cl)cc1 (centres undefined) -8.86%
CCc1ccc(NC(=O)CN2CCSc3ccc(S(=O)(=O)N4CCCC4)cc32)cc1 15.8%
Cn1c(=O)c2c(n3c4ccccc4nc13)NC(=O)CC2c1cccc(Cl)c1 (centres undefined) -15.9%
CCOc1ccccc1NC(=O)CN1CCCN(Cc2cccc(Cl)c2)S1(=O)=O 24.2%
CCOC(=O)c1cc2c(=O)n3ccccc3nc2n(CC2CCCO2)c1=NC(=O)c1ccccc1Br (centres undefined) 20.8%
Cc1ccc(-c2nn(CCC(=O)Nc3ccc(Cl)c(Cl)c3)c(=O)c3ccccc23)cc1 -5.81%
Cc1ccc(C(=O)N2CCc3cc(CNC(=O)c4ccc(Br)cc4)ccc32)cc1 -9.12%
CC(C)c1ccc(Cn2c(COc3ccccc3)nc3ccccc32)cc1 -4.54%
Cc1ccc(-c2nn3c(=O)cc(CN4CCN(C(=O)Nc5cccc(C(F)(F)F)c5)CC4)nc3s2)cc1 21.4%
Fc1ccc(-n2ncc3c(Nc4ccc(Oc5ccccc5)cc4)ncnc32)cc1 23.6%
Cc1cccc(NC(=O)Cn2c(=O)n(CCC(C)C)c(=O)c3cccnc32)c1 -4.57%
CC1=C(c2ccc(C)c(C)c2)S(=O)(=O)NC1=NCc1ccccc1Cl -4.02%
CC(C)(C)OC(=O)N1CCC(c2c(C(=O)N3CCc4ccccc4C3)cnn2-c2ccc(F)cc2)CC1 3.82%
CNc1ccc(-c2nc(-c3ccccc3C)no2)cc1[N+](=O)[O-] 2.62%
O=C(O)CCC(=O)NCc1ccc(C(=O)O)cc1 11%

Potency, inactive:
Cc1oc(C(N)=O)cc1COc1ccc(C(N)=O)cc1

Potency, active:
CCCCCc1ccc(-c2ccc(C(=O)O)cc2)nc1 3.16 µM
Cc1ccc(NC(=O)CN2C(=O)CC(C)Sc3ccccc32)c(C)c1 (centres undefined) 17.8 µM
CC(C)Sc1ncnc2c1cnn2-c1ccccc1 12.6 µM
CCN(CC)C(=O)CSc1ncnc2c1cnn2-c1ccccc1 15.8 µM
CCC(C)C(=O)Nc1ccccc1N1CCN(c2ccc(F)cc2)CC1 (centres undefined) 25.1 µM
COC(=O)c1ccc(NC(=O)C23CC4CC(C2)CC(n2cnc(Cl)n2)(C4)C3)cc1 25.1 µM
Cc1ccc(S(=O)(=O)N2CCN(C(=O)Cc3sc(C)nc3-c3ccc(F)cc3)CC2)c(C)c1 35.5 µM
COc1cccc(-c2cc(C(=O)N3CCN(c4ccccc4OC)CC3)no2)c1 22.4 µM
C[C@@H]1NS(=O)(=O)c2cc(Cl)ccc2O[C@@H]1c1ccccc1 17.8 µM
CCN(C(=O)Cc1c(C(=O)O)n(CC)c2ccccc12)c1ccccc1C 25.1 µM
CC(NC(=S)Nc1ccccc1)C1COc2ccccc2O1 (centres undefined) 12.6 µM
O=C(CSc1nc(-c2cccc(F)c2)[nH]c1-c1ccccc1)Nc1ccc2c(c1)OCO2 20 µM
CC(C)c1ccc(NS(=O)(=O)c2cn(C)c(=O)n(C)c2=O)cc1 20 µM
COc1ccc(CCNC(=O)c2nn(C)c3c2CSc2ccccc2-3)cc1OC 11.2 µM
COC(=O)CNC(c1ccccc1Cl)c1cc(Br)ccc1NC(=O)CCN1CCOCC1 (centres undefined) 17.8 µM
CCCOc1ccc(F)cc1-c1cc(C(=O)Nc2ccc(F)c(Cl)c2)[nH]n1 8.91 µM
COc1ccccc1CNC(=O)c1cc(-c2cc(F)ccc2OC)n[nH]1 22.4 µM
O=C(Nc1cccc2cccnc12)c1cccc(Cl)c1 14.1 µM
O=C(COc1ccc(Cl)cc1)NCCSc1ccccc1 17.8 µM
COCCCNc1ccn2nc(-c3ccc(CC(C)C)cc3)cc2n1 17.8 µM
